From the supplement of paper PMC6897291

Test system: U-2932
Assay: growth inhibition by drug alone (1 - RLU/untreated control) (fraction); higher = stronger inhibition
Conditions: 177Lu-lilotomab satetraxetan 0 ug/ml
Procedure: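 U-2932 ABC-DLBCL cells were pretreated or not for 18 h with 1 ug/ml 177Lu-lilotomab satetraxetan (600 MBq/mg), washed and seeded (3000 cells/well) on 384-well plates pre-printed with the Selleck Cambridge Cancer Compound library. Viability was read by RealTime-Glo luminescence on days 3-6 after seeding. Effect = 1 - RLU/mean RLU of the 48 untreated no-drug control wells per plate; Bliss score = (M-E)/(1-Fa), with E the expected Bliss-additive effect.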

SMILES	growth inhibition by drug alone (10 nM, time (day): 3)	growth inhibition by drug alone (10 nM, time (day): 4)	growth inhibition by drug alone (10 nM, time (day): 5)	growth inhibition by drug alone (10 nM, time (day): 6)	growth inhibition by drug alone (1000 nM, time (day): 3)	growth inhibition by drug alone (1000 nM, time (day): 4)	growth inhibition by drug alone (1000 nM, time (day): 5)	growth inhibition by drug alone (1000 nM, time (day): 6)
CC(C)[C@]12O[C@H]1[C@@H]1O[C@]13[C@]1(O[C@H]1C[C@H]1C4=C(CC[C@@]13C)C(=O)OC4)[C@@H]2O [Triptolide]	0.345	0.52	0.63	0.677	0.959	0.971	0.978	0.982
CC(O)(CS(=O)(=O)c1ccc(F)cc1)C(=O)Nc1ccc(C#N)c(C(F)(F)F)c1 (stereo not given) [Bicalutamide (Casodex)]	0.0907	0.0654	-0.0744	-0.0699	-0.0505	-0.00664	-0.0598	-0.262
CCC1(c2ccc(N)cc2)CCC(=O)NC1=O (stereo not given) [Aminoglutethimide (Cytadren)]	0.0306	-0.0299	-0.152	-0.107	-0.0187	-0.0577	-0.161	-0.122
N.N.[Cl][Pt][Cl] [Cisplatin]	0.0383	0.00908	-0.0126	0.00453	-0.0314	-0.0428	-0.0416	0.0312
CC(=O)Nc1ccc(OC[C@](C)(O)C(=O)Nc2ccc([N+](=O)[O-])c(C(F)(F)F)c2)cc1 [Andarine (GTX-007)]	0.0764	0.0433	-0.0579	-0.0688	0.0614	0.0399	-0.0394	0.0038
